# Screening results deposited in PubChem by National Center for Advancing Translational Sciences (NCATS).
# An excerpt weighted towards active compounds, which were near 19% of everything screened.
# TDP1 cell CPT: qHTS for Inhibitors of human tyrosyl-DNA phosphodiesterase 1 (TDP1): qHTS in cells in presence of CPT; chicken DT40 Tdp1-/-;hTDP1 cells + 20 nM CPT, ATP luminescence, 48 h; Potency, µM (titrated, usually from 46.2 µM), for the others: at the highest dose activity change, negative = growth inhibition, usual class: inhibitors; hit rate 12% among 420,000; AID 686979, 2013; note: potency is the fitted concentration of half-maximal effect; nearly all actives have a fitted effect of over 55% in size
#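 Chicken DT40 Tdp1-/- cells complemented with human TDP1, 400 cells/well, exposed to compounds plus 20 nM camptothecin for at least 48 h at 37 C; viability read as ATP content by CellTiter-Glo luminescence.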
# HT1080 IDH1KD tx: qHTS for induction of synthetic lethality in tumor cells producing 2HG: qHTS for the HT-1080-IDH1KD cell line. HT-1080 IDH1 knockdown viability, ATP luminescence, 48 h. Potency, µM (highest dose often 46.1 µM), without a hit: top-dose activity, negative = toxicity, actives largely listed as cytotoxic. hit rate 2% among 360,000;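 note: potency is the fitted concentration of half-maximal effect; 0% = DMSO wells and -100% = cell-free medium wells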
#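 Cytotoxicity counter-line: IDH1KD HT-1080, 48 h, CellTiter-Glo. Curves classed by r2, magnitude and activity.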
# uPA generation: qHTS for Inhibitors of Cell Surface uPA Generation; cell surface uPA generation assay, qHTS; hit rate 0.31% among 330,000; Potency, µM (highest dose often 38.3 µM), inactives show at the highest dose activity change, negative = inhibition, actives largely listed as inhibitors; AID 540303, 2011; active = well fitted inhibition curve with a large enough effect; inconclusive = small, poorly fitted or top-dose-only effect; inactive = no such curve, though single readings can be large or run the other way; tested in mouse RAW 264.7 cells; note: potency is the fitted concentration of half-maximal effect; nearly all actives have a fitted effect of over 55% in size
# DT40 TDP1 no CPT: qHTS for Inhibitors of human tyrosyl-DNA phosphodiesterase 1 (TDP1): qHTS in cells in absence of CPT; DT40 Tdp1-/- hTDP1 cells, no CPT, ATP luminescence, 48 h; hit rate 15% among 420,000; Potency, µM (top dose mostly 46.2 µM), for the others: at the highest dose activity change, negative = growth inhibition, most hits filed as inhibitors; note: potency is the fitted concentration of half-maximal effect; nearly all actives have a fitted effect of over 55% in size
#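 Compound effects on proliferation are scored in DT40 Tdp1-/-;hTDP1 cells in the absence of CPT. ATP levels (CellTiter-Glo luminescence) are recorded after a ≥48 hr, 37 °C incubation.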
# IL1B secr inh: qHTS for Inhibitors of Inflammasome Signaling: IL-1-beta AlphaLISA Primary Screen. THP-1 LPS/ATP IL-1B secretion, AlphaLISA, 16 h; active compounds read low. activity change, % at 57.5 µM. hit rate 4.7% among 360,000; in the data active = activity change below about -50%; inconclusive = mostly about -30% to -49%
#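 THP-1 cells pretreated 1 hr with compounds (up to 57.5 uM final), then stimulated with LPS (250 ng/mL final) plus ATP (1.25 mM final); secreted IL-1B measured by AlphaLISA after 16 hr, decreased signal indicating inhibition.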
# HT1080NT lethal: qHTS for induction of synthetic lethality in tumor cells producing 2HG: qHTS for the HT-1080-NT fibrosarcoma cell line; hit rate 1.6% among 360,000; AID 686970, 2013; Potency, µM (series often up to 46.1 µM), inactives show at the top dose activity, negative = less viability, actives largely listed as cytotoxic; HT-1080-NT fibrosarcoma viability, CellTiter-Glo ATP luminescence, 48 h;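 note: NT is the 2HG producing partner of a matched IDH1 knockdown line; potency is the fitted concentration of half-maximal effect; 0% = DMSO-treated cells and -100% = media-only wells without cells; nearly all actives have a fitted effect of over 55% in size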
#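 Fibrosarcoma NT cells, 750 per well in 5% FBS RPMI, were exposed to compound for 48 hours. Viability: CellTiter-Glo luminescence.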
# The depositor's hits bear a star; u = inconclusive; x = not tested or not shown. Unless noted, calls come from the whole dose curve; as a rule, active = well fitted curve in the direction sought with a large enough effect; inconclusive = small, poorly fitted or top-dose-only effect, or another doubt; inactive = no such curve, though single readings can be large; an effect the other way counts as inactive or inconclusive. Unless noted, % is set by controls: 0 for no effect and ±100 for the full control effect.
SMILES,TDP1 cell CPT,HT1080 IDH1KD tx,uPA generation,DT40 TDP1 no CPT,IL1B secr inh,HT1080NT lethal
Cc1ccc(OCCSc2nc3ccccc3n2CC(=O)O)cc1C,7%,8%,11%,1%,-9,6%
CN(Cc1ccco1)c1ncncc1-c1cccnc1,-9%,x,x,-4%,x,x
O=C(CCCCn1c(=O)c2ccccc2n(CC(=O)Nc2ccc(F)cc2F)c1=O)NCCc1ccccc1,-12%,x,x,-23%,x,x
Cc1cc(C)nc(NC(=NCCc2c[nH]c3ccccc23)NC(=O)Nc2ccccc2)n1,u,-28%,-4%,18µM*,-23,-20%
CCOC(=O)N1CCC(NC(=O)c2ccc3c(c2)N(CC)CCS3)CC1,21µM*,-15%,-23%,u,20,0%
Cc1ccnc(NC(=O)/C=C/c2ccccc2Cl)c1,9%,-17%,-11%,-1%,-69*,-21%
COc1ccc(NC(=O)N[C@H]2C=C[C@@H](CC(=O)NC3CCC3)O[C@@H]2CO)cc1,-2%,16%,x,5%,0,11%
Oc1ccc(N=Nc2ccccc2C(F)(F)F)c2cccnc12,0.82µM*,u,u,1µM*,16,-26%
Cc1cccc(OCCC(=O)Nc2ccc(C)c(S(=O)(=O)N3CCOCC3)c2)c1,u,-16%,0%,u,-15,1%
Cc1cc(/C=C/c2nc3ccccc3s2)ccc1N(C)C,1.4µM*,x,x,1µM*,x,x
COc1ccccc1CC(Cc1nc2ccccc2[nH]1)c1nc2ccccc2[nH]1 (centres undefined),u,u,8%,30µM*,-26,-5%
CN(CC(=O)Nc1ccc(OC(F)(F)F)cc1)C(=O)/C=C/c1ccco1,u,0%,-19%,23µM*,-21,-5%
COc1ccccc1S(=O)(=O)N(C)C[C@H]1Oc2cc(Br)ccc2S(=O)(=O)N([C@@H](C)CO)C[C@H]1C,29µM*,-3%,x,16µM*,-14,-11%
COc1ccc(Cn2c(SCc3ccc(C(=O)NC(C)c4ccccc4)cc3)nc3cccnc32)cc1 (centres undefined),0%,x,x,u,x,x
Cc1ccc(NC(=O)C(=O)NCCc2c[nH]c3ccccc23)cc1C,-6%,u,1%,-21%,9,-19%
COc1ccc(-c2csc(NC(=O)c3cccc(N4C(=O)CCC4=O)c3)n2)cc1OC,4.1µM*,3%,4%,21µM*,0,-7%
Cc1cccc(N2CCN(CC(O)COc3ccc4ccccc4c3)CC2)c1 (centres undefined),-16%,9%,1%,u,1,1%
COc1ccc(NC(=O)N(C)[C@H]2C[C@H]3c4[nH]c5ccccc5c4CCN3C(=O)[C@H]2CO)cc1,-21%,-1%,x,u,-11,-7%
COc1ccc(/C=C/C(=O)Nc2ccc(S(=O)(=O)Nc3cc(C)nc(C)n3)cc2)cc1OC,-3%,8%,-1%,-4%,14,-17%
CCOC(=O)Cc1csc(NC(=O)/C=C/c2ccco2)n1,-11%,-4%,-27%,-11%,-9,-19%
O=C(CSC1=NC2(CCCCCC2)N=C1c1ccccc1)Nc1ccc2c(c1)OCCO2,u,u,-11%,u,-75*,u
